From PubChem BioAssay (NCATS)
“And” between values parts separate entries of the source, which are not always exact repeats. Equal values may be shown once. Records with an inconclusive call do not appear. The source made the active and inactive calls. The call rests on the fitted dose curve; in most records, active means well fitted inhibition curve with a large enough effect; inconclusive means small, poorly fitted or top-dose-only effect; inactive means flat fitted curve, though single readings scatter.

Columns and labels:
NIH3T3 [1] = test: Cytotoxic Profiling of Annotated Libraries Using Quantitative High-Throughput Screening (AID 1296008); conditions: Five cell lines viability, CellTiter-Glo ATP luminescence, 48-72 h; max response: hits give low values
Outline: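 Cells exposed to compounds for 48 or 72 hr at 37 degrees Celsius. Viability read as ATP-coupled luminescence with CellTiter-Glo after 10 min at room temperature.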

HACAT = test: qHTS assay to identify novel small-molecules to repurpose for Merkel cell carcinoma treatment (AID 1296009); conditions: MCC and control cell lines, CellTiter-Glo viability, 72 h; further: potency means the concentration at half of the fitted maximal effect
Outline: (§1)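 Dose-response viability screen; 72 hr exposure at 37 degree celsius; CellTiter-Glo added, 10 min room temperature, luminescence read; RLUs scaled between no-cell and DMSO wells.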

HEK293T = test: as above; conditions: MCC and control cell lines, CellTiter-Glo viability, 72 h; at 44.8 µM (top of the series) unless noted
Outline: as §1

MCC-13 = test: as above; conditions: MCC and control cell lines, CellTiter-Glo viability, 72 h; series mostly up to 46 µM
Outline: as §1

MCC-26 = test: as above; conditions: MCC and control cell lines, CellTiter-Glo viability, 72 h; series mostly up to 46 µM
Outline: as §1

MKL-1 = test: as above; conditions: MCC and control cell lines, CellTiter-Glo viability, 72 h; series mostly up to 46 µM
Outline: as §1

MKL-2 = test: as above; conditions: MCC and control cell lines, CellTiter-Glo viability, 72 h; series mostly up to 46 µM
Outline: as §1

NIH3T3 [2] = test: as above; conditions: MCC and control cell lines, CellTiter-Glo viability, 72 h; at 44.8 µM (top of the series) unless noted
Outline: as §1

UISO = test: as above; conditions: MCC and control cell lines, CellTiter-Glo viability, 72 h; series mostly up to 46 µM
Outline: as §1

WaGa = test: as above; conditions: MCC and control cell lines, CellTiter-Glo viability, 72 h; series mostly up to 46 µM
Outline: as §1

[3] = at 44.8 µM (top of the series) unless noted
Further: nearly all actives have a fitted effect of over 60% in size.
On the % scale 0 is the no-effect control and ±100 the full control effect.

CCCCC(CC)COC(=O)c1ccccc1O (stereo not drawn)
inactive: outcome (NIH3T3 [1]) | outcome (HACAT; [3]) | outcome (HEK293T) | Potency (MCC-13) | Potency (MCC-26) | Potency (MKL-1) | Potency (MKL-2) | outcome (NIH3T3 [2]) | Potency (UISO) | Potency (WaGa)

Cc1cc(C(C#N)c2ccc(Cl)cc2)c(Cl)cc1NC(=O)c1cc(I)cc(I)c1O (stereo not drawn)
active: Potency (WaGa) 10.6 µM
inactive: max response (NIH3T3 [1]) -5.52% | outcome (NIH3T3 [1]) | outcome (HACAT; [3]) | Potency (MCC-13) | Potency (MCC-26) | Potency (MKL-1) | Potency (MKL-2) | outcome (NIH3T3 [2])

O=c1[nH]cnc2c1ncn2[C@@H]1O[C@H](CO)[C@@H](O)[C@H]1O
inactive: max response (NIH3T3 [1]) 0.16% | outcome (NIH3T3 [1]) | outcome (HACAT; [3]) | outcome (HEK293T) | Potency (MCC-13) | Potency (MCC-26) | Potency (MKL-1) | Potency (MKL-2) | outcome (NIH3T3 [2]) | Potency (UISO) | Potency (WaGa)

O=C1O[C@H]([C@@H](O)CO)C(O)=C1O
inactive: outcome (NIH3T3 [1]) | outcome (HACAT; [3]) | outcome (HEK293T) | Potency (MCC-13) | Potency (MCC-26) | Potency (MKL-1) | Potency (MKL-2) | outcome (NIH3T3 [2]) | Potency (UISO) | Potency (WaGa)

C[C@H]1O[C@H](O[C@H]2[C@H](O)[C@@H](O)[C@@H](O[C@H]3[C@H](O)[C@@H](O)[C@H](O)O[C@@H]3CO)O[C@@H]2CO)[C@H](O)[C@@H](O)[C@@H]1N[C@H]1C=C(CO)[C@@H](O)[C@H](O)[C@H]1O
inactive: outcome (NIH3T3 [1]) | outcome (HACAT; [3]) | outcome (HEK293T) | Potency (MCC-13) | Potency (MCC-26) | Potency (MKL-1) | Potency (MKL-2) | outcome (NIH3T3 [2]) | Potency (UISO) | Potency (WaGa)

Cc1c(Cl)cccc1Nc1ccccc1C(=O)O
inactive: outcome (NIH3T3 [1]) | outcome (HACAT; [3]) | outcome (HEK293T) | Potency (MCC-13) | Potency (MCC-26) | Potency (MKL-1) | Potency (MKL-2) | outcome (NIH3T3 [2]) | Potency (UISO) | Potency (WaGa)

CN(N=O)C(=O)N[C@@H]1[C@@H](O)[C@H](O)[C@@H](CO)O[C@@H]1O
inactive: outcome (NIH3T3 [1]) | outcome (HACAT; [3]) | outcome (HEK293T) | Potency (MCC-13) | Potency (MCC-26) | Potency (MKL-1) | Potency (MKL-2) | outcome (NIH3T3 [2]) | Potency (UISO) | Potency (WaGa)

C[C@@H]1CN(c2c(F)c(F)c3c(=O)c(C(=O)O)cn(C4CC4)c3c2F)C[C@H](C)N1
inactive: max response (NIH3T3 [1]) -2.2% and -0.725% | outcome (HACAT; at 9.27 µM (top of the series)) | outcome (HACAT; at 17.4 µM (top of the series)) | Potency (MCC-13) | Potency (MCC-26) | Potency (MKL-1) | Potency (MKL-2) | Potency (UISO) | Potency (WaGa)

Cc1cc(N)c2ccccc2[n+]1CCCCCCCCCC[n+]1c(C)cc(N)c2ccccc21
inactive: max response (NIH3T3 [1]) -20.7%

CC(C)(C)C(=O)C(Oc1ccc(Cl)cc1)n1ccnc1 (stereo not drawn)
inactive: max response (NIH3T3 [1]) -7.83% | outcome (NIH3T3 [1]) | outcome (HACAT; [3]) | outcome (HEK293T) | Potency (MCC-13) | Potency (MCC-26) | Potency (MKL-1) | Potency (MKL-2) | outcome (NIH3T3 [2]) | Potency (WaGa)
active: Potency (UISO) 11.9 µM

O=C(O)c1ccccn1
inactive: outcome (NIH3T3 [1]) | outcome (HACAT; [3]) | outcome (HEK293T) | Potency (MCC-13) | Potency (MCC-26) | Potency (MKL-1) | Potency (MKL-2) | outcome (NIH3T3 [2]) | Potency (UISO) | Potency (WaGa)

c1ccc(CN(CC2=NCCN2)c2ccccc2)cc1
inactive: max response (NIH3T3 [1]) 2.96% | outcome (NIH3T3 [1]) | outcome (HACAT; [3]) | Potency (MCC-13) | Potency (MCC-26) | Potency (MKL-1) | Potency (MKL-2) | outcome (NIH3T3 [2]) | Potency (UISO) | Potency (WaGa)

CNC(=O)Oc1ccc2c(c1)[C@]1(C)CCN(C)[C@@H]1N2C
inactive: max response (NIH3T3 [1]) -4.44% | outcome (NIH3T3 [1]) | outcome (HACAT; [3]) | outcome (HEK293T) | Potency (MCC-13) | Potency (MCC-26) | Potency (MKL-1) | Potency (MKL-2) | outcome (NIH3T3 [2]) | Potency (UISO) | Potency (WaGa)

CC(C)(C)NCC(O)COc1ccc(NC(=O)NC2CCCCC2)cc1 (stereo not drawn)
inactive: outcome (NIH3T3 [1]) | outcome (HACAT; [3]) | outcome (HEK293T) | Potency (MCC-13) | Potency (MCC-26) | Potency (MKL-1) | Potency (MKL-2) | outcome (NIH3T3 [2]) | Potency (UISO) | Potency (WaGa)

CCCCCCCCCCCCOS(=O)(=O)O
inactive: outcome (NIH3T3 [1]) | outcome (HACAT; [3]) | outcome (HEK293T) | Potency (MCC-13) | Potency (MCC-26) | Potency (MKL-1) | Potency (MKL-2) | outcome (NIH3T3 [2]) | Potency (UISO) | Potency (WaGa)

C/C(=C(\CCOP(=O)(O)O)SC(=O)c1ccccc1)N(C=O)Cc1cnc(C)nc1N
inactive: outcome (NIH3T3 [1]) | outcome (HACAT; [3]) inactive [at 4.96 µM] | outcome (HEK293T) inactive [at 4.96 µM] | activity change, negative = cytotoxicity (MCC-13) -6.17% [at 4.84 µM] | activity change, negative = cytotoxicity (MCC-26) 20.3% [at 4.84 µM] | activity change, negative = cytotoxicity (MKL-1) 2.11% [at 4.84 µM] | activity change, negative = cytotoxicity (MKL-2) 12.5% [at 4.84 µM] | outcome (NIH3T3 [2]) inactive [at 4.96 µM] | activity change, negative = cytotoxicity (UISO) 22.4% [at 4.84 µM] | activity change, negative = cytotoxicity (WaGa) 24.3% [at 4.84 µM]

Oc1cccc(O)c1
inactive: outcome (NIH3T3 [1]) | outcome (HACAT; [3]) | outcome (HEK293T) | Potency (MCC-13) | Potency (MCC-26) | Potency (MKL-1) | Potency (MKL-2) | outcome (NIH3T3 [2]) | Potency (UISO) | Potency (WaGa)

COC(=O)[C@H]1[C@H]2C[C@@H]3c4[nH]c5cc(OC)ccc5c4CCN3C[C@H]2C[C@@H](OC(=O)COc2ccc(OC)cc2)[C@@H]1OC
inactive: outcome (NIH3T3 [1]) | outcome (HACAT; [3]) | outcome (HEK293T) | Potency (MCC-13) | Potency (MCC-26) | Potency (MKL-1) | Potency (MKL-2) | outcome (NIH3T3 [2]) | Potency (UISO) | Potency (WaGa)

C=CCn1c(=O)n([C@@H]2O[C@H](CO)[C@@H](O)[C@H]2O)c2nc(N)[nH]c(=O)c21
inactive: max response (NIH3T3 [1]) 4.38% | outcome (HACAT; [3]) | outcome (HEK293T) | Potency (MCC-13) | Potency (MCC-26) | Potency (MKL-1) | Potency (MKL-2) | Potency (UISO) | Potency (WaGa)

Cc1cccc(C)c1NC(=O)CN(CC(=O)O)CC(=O)O
inactive: max response (NIH3T3 [1]) -7.57% | outcome (HACAT; [3]) | outcome (HEK293T) | Potency (MCC-13) | Potency (MCC-26) | Potency (MKL-1) | Potency (MKL-2) | Potency (UISO) | Potency (WaGa)

C[C@H](N)[C@H](O)c1cccc(O)c1
inactive: max response (NIH3T3 [1]) 1.91% | outcome (HACAT; [3]) | outcome (HEK293T) | Potency (MCC-13) | Potency (MCC-26) | Potency (MKL-1) | Potency (MKL-2) | Potency (UISO) | Potency (WaGa)

O=C(O)CN1C(=O)c2cccc3cccc(c23)C1=O
inactive: max response (NIH3T3 [1]) 0.928% | outcome (HACAT; [3]) | outcome (HEK293T) | Potency (MCC-13) | Potency (MCC-26) | Potency (MKL-1) | Potency (MKL-2) | Potency (UISO) | Potency (WaGa)
